Source: PubChem BioAssay AID574 (The Scripps Research Institute Molecular Screening Center, 2007)
Screen size: about 65,000 compounds; about 450 (0.69%) were called active. The list comes from a sample in which actives are over-represented; it also holds similar structures and randomly drawn compounds. Values without a mark were called inactive.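 The calls were made as follows: active = activation above a set limit, the screen-wide mean activation plus 3 SD (cut at about 8.5% in these data); inactive = the rest.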

target: 5-hydroxytryptamine receptor 1E (Homo sapiens) (UniProt P28566); experiment: activation of human serotonin 5HT1E receptor – cell-based, HTS, primary screen (AID 574); details: CHO 5-HT1E Ga15 NFAT-bla reporter, FRET; at 6 µM; active compounds read high; 0% DMSO wells, 100% control agonist wells;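 also: 100% = positive control agonist at 1 µM giving full maximal response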
Sequence (P28566 whole entry, looked up): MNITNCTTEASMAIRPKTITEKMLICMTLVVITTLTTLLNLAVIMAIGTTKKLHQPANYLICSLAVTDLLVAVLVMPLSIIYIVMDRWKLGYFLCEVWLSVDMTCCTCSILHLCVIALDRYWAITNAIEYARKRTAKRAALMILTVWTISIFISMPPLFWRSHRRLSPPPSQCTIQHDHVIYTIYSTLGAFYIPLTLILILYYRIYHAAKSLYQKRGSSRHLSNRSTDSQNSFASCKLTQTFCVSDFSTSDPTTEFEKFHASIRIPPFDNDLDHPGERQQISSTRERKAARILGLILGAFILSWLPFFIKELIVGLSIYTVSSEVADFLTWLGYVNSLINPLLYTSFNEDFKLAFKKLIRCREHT

Row | SMILES | activation
1 | CCC(=O)Nc1nc(OC)cc(OC)n1 | -0.6%
2 | Cc1cc(C)nc(SCc2nnc(SCC(=O)Nc3ncc(C)s3)n2Cc2ccco2)n1 | 0.8%
3 | C=CCn1c(N)c(S(=O)(=O)c2cccs2)c2nc3ccccc3nc21 | 0.2%
4 | Cc1ccc(C(C(=O)NCc2ccco2)N(CC2CCCO2)C(=O)Cn2nnc3ccccc32)cc1 (centres undefined) | 0.3%
5 | COC(=O)c1ccc(CSc2nc3ccccc3c(=O)n2-c2cccc(OC)c2)o1 | 1.3%
6 | C=CCn1c(COc2ccccc2)nnc1SCC(=O)NCC(=O)OCC | -0.3%
7 | COc1ccc(C(=O)N(Cc2ccc(N(C)C)cc2)C2CCS(=O)(=O)C2)cc1 (centres undefined) | 0.3%
8 | O=C(Nc1ccccc1)N(Cc1cccnc1)Cc1ccco1 | 10.7% (active)
9 | O=C(CCS(=O)(=O)Cc1ccccc1F)NCCCN1CCCCC1 | -1.2%
10 | CCN1C(=O)CS/C1=N\c1nccs1 | -0.1%
11 | CCOc1ccc(C(CC(=O)O)NC(=O)COc2ccccc2)cc1 (centres undefined) | -1.3%
12 | O=C(O)C1CCN1C1CCCCC1 (centres undefined) | -0.7%
13 | CC(C)(C)OC(=O)c1c(N)n(CCCN2CCCC2=O)c2nc3ccccc3nc12 | 2.2%
14 | Cc1cc(=O)n(C)c(=O)n1CCCNc1ccccc1 | -0.1%
15 | COC(=O)c1ccc(NC(=O)c2ccco2)cc1 | 0.1%
16 | CC1(C)C/C(=C(/C#N)C(N)=O)CCO1 | -0.1%
17 | Cc1ccc(-n2nc3c(c2NC(=O)c2ccc4c(c2)OCO4)CSC3)c(C)c1 | -0.1%
18 | CCCS(=O)(=O)N1CCCC(C(=O)NCc2ccco2)C1 (centres undefined) | 0.6%
19 | O=C(O)CCN1C(=O)CC2(CCCCC2)C1=O | 9.8% (active)
20 | CCCN(c1ccc(C(C)C)cc1)S(=O)(=O)c1c(C)[nH]c(=O)[nH]c1=O | -0.3%
21 | FC(F)(F)c1cc(-c2cccs2)nc(NCc2ccco2)n1 | -1.9%
22 | CCN(CC)C(=O)CCC(=O)Nc1ccc(C(=O)OC)cc1 | 20.5% (active)
23 | Cc1ccc(C(=O)NCCNS(=O)(=O)c2ccccc2)cc1 | -1.7%
24 | O=C(OCc1nnc(-c2ccccc2)o1)c1ccc2c(c1)C(=O)N(CCc1ccccc1)C2=O | 0.4%
25 | CCOc1c(OC)cc(C2C(C#N)=C(N)Oc3n[nH]c(-c4ccncc4)c32)cc1OC (centres undefined) | 0.7%

Row | SMILES | activation
26 | COCCNC(=O)Cn1cc2c(n1)CCCCC2 | -0.1%
27 | COc1ccc(/C(O)=C2/C(=O)C(=O)N(c3nc(C)c(C)s3)C2c2ccco2)cc1 (centres undefined) | 0.5%
28 | Cc1cc(C(=O)OCC(=O)c2c(N)n(C)c(=O)n(C)c2=O)c(C)o1 | 0.7%
29 | Cc1ccc(CNC(=O)CCCNC(=O)c2ccc(Cl)cc2)n1C | -0.6%
30 | COC(=O)C(C)C1Sc2ccccc2NC1=O (centres undefined) | 0.6%
31 | O=c1nc(N2CCOCC2)nc2n1CCO2 | 0.6%
32 | Cc1cc(=O)cc(C)[nH]1 | 33.2% (active)
33 | Cc1ccccc1NC(=O)c1cnn(-c2ccccc2)c1NC(=O)c1ccco1 | 0.5%
34 | O=C(NC1CCCC1)c1ccc(Br)s1 | -1.5%
35 | Cc1nc2c(-c3ccccc3)c(C)[nH]n2c(=O)c1Cl | -0.7%
36 | CCOC(=O)CCc1c(C)c(C#N)c2[nH]c3ccccc3n2c1=O | -0.2%
37 | CCc1nnc(NC(=O)CSc2nc3c(c(=O)n2-c2ccccc2OC)SCC3)s1 | -0.6%
38 | CN1CCN(CCCNC(=O)c2cc3c(=O)oc4ccccc4c3s2)CC1 | 14.9% (active)
39 | CCOC(=O)c1sc(N(Cc2ccccc2)C(=O)CN2C(=O)CN(C)C2=O)nc1C | 0.8%
40 | O=C(CCCn1c(=O)[nH]c2cc(Cl)ccc2c1=O)NCCN1CCN(c2ccccc2)CC1 | 1%
41 | Cc1ccc(F)cc1NC(=O)c1ccc2c(c1)OCO2 | -0.9%
42 | CC(C)CNC(=O)C1CCCN(S(=O)(=O)c2ccc(-n3cnnn3)cc2)C1 (centres undefined) | -0.3%
43 | CCOC(=O)N1CCC(NC(=O)c2ccc3nc(N4CCOCC4)sc3c2)CC1 | -0.6%
44 | C[C@@H](Nc1nc(-c2ccccc2)nc2c1oc1ccccc12)C(=O)O | -0.7%
45 | Cc1c(CN2CCC(C)CC2)c(=O)n(-c2ccccc2)n1C | -0.1%
46 | CCOC(=O)c1cc2c(n(-c3ccc(C)cc3)c1=O)CCCC2=O | 0.8%
47 | C=CCC(NCCCO)c1cccc(OC)c1OC (centres undefined) | 10.3% (active)
48 | Cn1nnnc1SCc1cc(=O)[nH]c2ccccc12 | -0.5%
49 | CN(C)c1ccnc2sc3c(=O)n(Cc4ccccc4)cnc3c12 | 0.2%
50 | CC(C)OCCCNC(=O)CNC(=O)c1cccs1 | 1.3%

Row | SMILES | activation
51 | CC(C)Cn1c(CCC(=O)O)ccc1-c1cccs1 | 0.6%
52 | Cc1cccc(NC(=O)CSc2nnc(CCCCCNC(=O)OC(C)(C)C)o2)c1C | -1.3%
53 | O=C(COc1ccccc1)NCc1ccc2c(c1)OCO2 | -0.5%
54 | CC(=O)Nc1cccc(Oc2cc(C#N)c(C#N)cc2N2CCOCC2)c1 | -0.6%
55 | COc1ccc(S(=O)(=O)Nc2ccc3c(c2)OCO3)cc1Cl | -1.3%
56 | Cn1c(CN2CCOCC2)nc2cc(NC(=O)c3ccc(Cl)cc3)ccc21 | 0.6%
57 | Cc1nnc(SCc2ccc(C(=O)c3ccc(Cl)cc3)o2)n1-c1ccccc1 | 0.9%
58 | CCN(CC)P(=O)(C(NC(=O)OC)C(F)(F)C(F)(F)C(F)(F)C(F)F)N(CC)CC (centres undefined) | 0.8%
59 | CCOc1cc(NC(=O)c2ccco2)c(OCC)cc1NC(=O)COc1ccccc1 | 9.5% (active)
60 | O=C(Nc1ccccc1C(=O)N1CCOCC1)C1CCC(=O)N1C1CCCC1 (centres undefined) | 0.6%
61 | O=C(CCn1c(=O)[nH]c2ccccc2c1=O)NCCCN1CCN(c2cccc(Cl)c2)CC1 | 11.7% (active)
62 | CCOc1ccc(NC(=O)N2CCN(CC)CC2)cc1 | -0.5%
63 | Cc1nc(NCCN)c(C#N)c2c1COC(C)(C)C2 | -0.4%
64 | N#Cc1c(/N=C/N2CCCC2)oc(-c2ccccc2)c1-c1ccccc1 | 0.2%
65 | Cc1ccnc(SCCn2c(N(C)Cc3ccccc3)nc3c2c(=O)n(C)c(=O)n3C)n1 | -0.1%
66 | COCCCN1C(=O)c2ccc(C(=O)Nc3ccc(OC)cc3OC)cc2C1=O | -0.6%
67 | O=C(Nc1ccc(Oc2ccccc2)cc1)c1ccco1 | 0.3%
68 | COc1ccccc1CNC(=O)Cn1cc2c(n1)CCCC2 | -0.6%
69 | Fc1ccccc1CCNc1nnnn1-c1ccccc1 | -0.5%
70 | CC(C)OC(=O)CN1C(=O)c2ccccc2C1=O | 0.5%
71 | O=C(CC(NCCN1CCOCC1)C(=O)O)Nc1cccc(Cl)c1 (centres undefined) | -1.2%
72 | COc1cccc(C(CC(=O)NCCN2CCOCC2)NS(=O)(=O)c2ccc(C)cc2)c1OC (centres undefined) | 0.5%
73 | O=C(CCn1c(=S)[nH]c2ccccc2c1=O)NCCCN1CCCC1=O | -0.3%
74 | CCOC(=O)C1(c2ccccc2)NC(c2ccc(N(C)C)cc2)C2C(=O)N(C)C(=O)C21 (centres undefined) | 0.7%
75 | CCSc1nc(=S)n(CC)c(C)c1C(C)=O | -0.3%

Row | SMILES | activation
76 | Cc1ccc(NC2=NC(c3ccccc3)n3c(nc(C)cc3=O)N2)cc1 (centres undefined) | 0.3%
77 | O=C(NC1(C(F)(F)F)N=C2SCCN2C1=O)c1ccco1 (centres undefined) | -0.1%
78 | O=C(OC1CCOC1=O)c1ccc(-c2nc3ccccc3s2)s1 (centres undefined) | -0.6%
79 | CC1=C(C(=O)OC2CCCCC2)C(c2cccnc2)n2ncnc2N1 (centres undefined) | -0.4%
80 | COc1ccc(N2C(=O)CCC(C(=O)Nc3ccccn3)C2c2ccc(OC)c(OC)c2)cc1 (centres undefined) | 2.5%
81 | CC(C)Cn1c(N)c(C(=O)NCc2cccs2)c2nc3ccccc3nc21 | 18.4% (active)
82 | CCOC(=O)CSc1nc2sc3c(c2c(=O)[nH]1)CC(C)(C)OC3 | -0.1%
83 | CC1Cc2ccccc2N1C(=O)Cn1cnc2ccccc2c1=O (centres undefined) | -0.8%
84 | CC(=O)c1c(N)n(C)c(=O)n(C)c1=O | 22.1% (active)
85 | Cc1ccc(S(=O)(=O)N2C3C=CC(C3)C2C(=O)O)cc1 (centres undefined) | -0.4%
86 | CCCN1C(=O)C(NC(C)=O)c2cc(OC)ccc21 (centres undefined) | 0.7%
87 | CCCCC(CCC(=O)Nc1ccc(C(=O)OCC)cc1)C(=O)O (centres undefined) | -0.3%
88 | O=C(Nc1c(-c2ccccc2)nc2c(Br)cc(Br)cn12)c1ccco1 | -0.3%
89 | Cc1ccc(-c2cc(C(F)(F)F)n3nc(C(=O)N4CCCC4)cc3n2)cc1 | 0.8%
90 | O=C(CN(Cc1ccccc1)C(=O)c1ccc2c(c1)OCCO2)NCc1ccc2c(c1)OCO2 | -1.2%
91 | O=c1nc2s/c(=C\c3ccco3)c(=O)n2nc1Cc1ccccc1 | 17.9% (active)
92 | CCCOc1ccccc1C(=O)NCCCC(=O)O | 0%
93 | CCOc1ccc(Cn2c(SCCCCC#N)nc3c2c(=O)n(C)c(=O)n3C)cc1OCC | 0.1%
94 | Cc1ccc(C(=O)COc2cccc(NC(=O)c3ccco3)c2)cc1 | 0.2%
95 | Cc1nn(-c2cc(Cl)ccc2N)c(=O)c2ccccc12 | -0.1%
96 | CN1CCN(Cc2c(O)ccc3c2oc(=O)c2ccccc23)CC1 | -1.2%
97 | Cn1c(=O)cc(OCCCC(=O)N2CCN(Cc3ccc4c(c3)OCO4)CC2)c2ccccc21 | 0.8%
98 | O=C(c1ccc2c(c1)C(=O)N(c1ccc(Cl)cc1)C2=O)N1CCN(c2ccccn2)CC1 | 0.4%
99 | O=C(/C(=N\O)n1cncn1)c1ccc(Br)cc1Br | 0.1%
